Compound activity: PubChem BioAssay, National Center for Advancing Translational Sciences (NCATS)
KinaseGlo FLuc: blocks Kinase-Glo luciferase, a counter-screen artifact | actives 0.28% (n = 200,000) | Kinase-Glo luciferase, ATP luminescence, 8 min | Q27757 | Potency, µM (series often up to 38.3 µM), for inactives: top-dose activity change, negative = inhibition, most hits filed as inhibitors; further: on the % scale 0 is the no-effect control and ±100 the full control effect; nearly all actives have a fitted effect of over 60% in size
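Compound is pinned into ATP-containing buffer (10 uM ATP, imidazole pH 7.2, 7 mM MgCl2). Kinase-Glo luciferase reagent is then added. Light output is recorded following an 8-min room-temperature incubation.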
ELG1 genotoxic: induces genotoxicity in HEK293T cells with luciferase-tagged ELG1; HEK293T ELG1-luciferase reporter, luminescence, 16 h; Potency, µM (series often up to 46 µM), for inactives: at the top dose activity change, positive = activation, usual class: activators; actives 1.3% (n = 330,000); AID 504466; further: % of control where 0% means no effect; nearly all actives have a fitted effect of over 60% in size
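Quantitative HTS format in 1536-well plates. HEK293T ELG1-luciferase reporter cells receive test compound and are incubated 16 hr at 37 °C, 5% CO2; ONE-Glo added, 30 min room temperature, then luminescence read.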
NPC1 prom act: activates the NPC1 promoter | Huh7 NPC1 promoter luciferase reporter, 24 h | Potency, µM (top dose mostly 9.22 µM), inactives show top-dose activation, most hits filed as activators | actives 2.4% (n = 320,000) | AID 485313; further: % of control where 0% means no effect; nearly all actives have a fitted effect of over 60% in size
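Readout is luciferase luminescence, reflecting NPC1 promoter activation in stably transfected Huh7 cells after 24 h compound exposure at 37 °C in reduced-serum medium with 10% FBS.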
FLuc modulator: counter-screen for miR-21 project: firefly luciferase inhibitors or activators | actives 6.9% (n = 360,000) | purified FLuc, Km substrates, luminescence inhibition | Potency, µM (highest dose often 57.5 µM), inactives show at the highest dose activity change, negative = inhibition, usual class: inhibitors | P08659;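 further: plate controls were vehicle for no effect and reference inhibitor for full effect; nearly all actives have a fitted effect of over 55% in size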
Target sequence (P08659 whole entry, looked up): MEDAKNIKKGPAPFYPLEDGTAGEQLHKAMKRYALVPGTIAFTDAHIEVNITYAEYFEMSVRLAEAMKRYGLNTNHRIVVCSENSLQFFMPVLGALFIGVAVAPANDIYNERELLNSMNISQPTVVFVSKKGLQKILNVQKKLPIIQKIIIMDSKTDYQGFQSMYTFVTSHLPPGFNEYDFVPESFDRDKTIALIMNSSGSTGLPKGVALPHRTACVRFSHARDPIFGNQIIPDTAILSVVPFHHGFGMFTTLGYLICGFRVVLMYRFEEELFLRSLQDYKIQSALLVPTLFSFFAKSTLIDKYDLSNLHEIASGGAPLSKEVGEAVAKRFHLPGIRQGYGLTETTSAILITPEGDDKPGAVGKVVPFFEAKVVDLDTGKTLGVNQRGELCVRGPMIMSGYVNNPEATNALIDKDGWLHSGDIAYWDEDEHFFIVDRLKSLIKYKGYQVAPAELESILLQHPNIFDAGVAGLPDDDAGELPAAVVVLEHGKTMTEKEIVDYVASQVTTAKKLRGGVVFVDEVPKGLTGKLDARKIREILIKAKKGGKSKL
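Biochemical qHTS of compounds, final roughly 60 µM downward over six points, against 10 nM purified firefly luciferase using Km concentrations of substrates (10 uM D-luciferin, 10 uM ATP) in Tris acetate pH 7.5 buffer; luminescence output.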
SMN2 splice enh: SMN2 splice variant enhancement | actives 2.8% (n = 210,000) | HEK293 SMN2-luciferase splicing reporter, luminescence, 30-36 h | Potency, µM (doses to about 46.1 µM), for the others: top-dose activity change, positive = activation, most hits filed as activators | AID 1458; further: % of control where 0% means no effect; nearly all actives have a fitted effect of over 55% in size
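HEK293 cells carry an SMN2 […]–luciferase reporter in which exon 7 inclusion puts luciferase in frame. Cells were plated 10-12 h before compound addition, then incubated 30-36 h at 37C. ONE-Glo luminescence was read; sodium butyrate at 4.5 mM final served as control.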
Rab9 prom act: activators of Rab9 promoter; Potency, µM (highest dose often 9.22 µM), without a hit: at the top dose activation, negative = inhibition, actives largely listed as activators; Huh7 Rab9 promoter-luciferase reporter, luminescence, 24 h; actives 2.8% (n = 320,000); further: % of control where 0% means no effect; nearly all actives have a fitted effect of over 60% in size
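Rab9 promoter-driven luciferase in stably transfected Huh7 cells; 1500 cells/well rested 2 h, exposed to compound in DMSO for 24 h at 37 °C, 5% CO2. Luminescence read 10 min after adding luciferase reagent at ambient temperature.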
An asterisk follows results filed as active; ? = inconclusive; . = no result shown; [ ] = remark or other dose. Shown are actives, neighbours in structure and some others; about 7.5% of the full set was active somewhere. The call rests on the fitted dose curve; in most records, active means well fitted curve in the direction sought with a large enough effect; inconclusive means small, poorly fitted or top-dose-only effect, or another doubt; inactive means no such curve, though single readings can be large; an effect the other way counts as inactive or inconclusive. Potency means the concentration at half of the fitted maximal effect.

SMILES | KinaseGlo FLuc | ELG1 genotoxic | NPC1 prom act | FLuc modulator | SMN2 splice enh | Rab9 prom act
COc1cccc(Cn2c(C3CC3)nc3ccc(NC(=O)c4ccco4)cc3c2=O)c1 | 0.6% | -5.0% | 2.3% | -13.1% | -20.1% | -3.0%
Cc1cccc(NC(=O)CCCNC(=O)c2ccc(Cl)cc2)n1 | . | -2.3% | -2.2% | 2.3% | . | 1.4%
COC(=O)c1ccc(NC(=O)N2CCN(Cc3cc(=O)n4nc(-c5ccc(C)cc5)sc4n3)CC2)cc1 | . | . | . | -6.3% | . | .
Oc1cc2ccccc2cc1-c1n[nH]c(=S)o1 | -4.1% | 7.6% | 2.0% | ? | 5.5% | 13.8%
CC(OC(=O)c1ccc(NC(=O)CC#N)cc1)C(=O)NC(c1ccccc1)c1ccccc1 (stereo not drawn) | . | 1.3% | . | . | . | .
N/C(=N\OC(=O)COc1ccc2ccccc2c1Br)c1cccnc1 | 1.9% | 11.3% | 0.7% | 19µM* | -1.9% | -1.6%
Cc1cc(C(=O)Nc2ccccn2)no1 | -8.9% | ? | ? | ? | 11.2µM* | ?
Cc1nc(NC(=O)/C=C/c2ccccc2)sc1C(=O)N(C)C | 3.5% | 16.1% | 24.0% | 13.5µM* | 41.3% | ?
FC(F)Oc1ccc(-c2csc(NNC3=NCCCCC3)n2)cc1 | 1.6% | 4.5% | 0.6% | ? | -14.3% | -5.5%
COc1ccc(NC(=O)CN(C)C(=O)c2ccc(NS(=O)(=O)c3cccc([N+](=O)[O-])c3)cc2)cc1 | . | -2.7% | 3.1% | 23.9µM* | . | -2.1%
COc1ccc(-c2nn(-c3ccccc3)cc2/C=C/C(=O)NCCCn2ccnc2)cc1OC | 0.8% | -10.2% | -0.1% | 26.9µM* | . | 4.0%
Cc1ccn2c(Nc3ccc(C(C)C)cc3)c(-c3cccs3)nc2c1 | . | . | . | ? | 5.1% | .
CCOc1ccc(OCc2ccc(C(=O)N3CCCC(C)C3)cc2)cc1 (stereo not drawn) | -3.1% | ? | 3.98µM* | 13.5µM* | 10µM* | 2µM*
O=C(OC(c1ccccc1)c1nccc2ccccc12)c1cccc([N+](=O)[O-])c1 (stereo not drawn) | 0.7% | ? | 16.3% | ? | -2.3% | 14.6%
CCOC(=O)N1CCc2c(sc(NCc3ccc(OCC)cc3)c2C(=O)Nc2ccc(OC)cc2OC)C1 | . | . | . | 15.1µM* | . | .
CCOc1ccccc1NC(=O)c1ccc2c(c1)CCN2S(C)(=O)=O | . | . | . | 1.1% | 0.5% | .
Cc1cc(NC(=O)c2cc(-c3ccc(C)c(C)c3)nc3ccccc23)no1 | -9.0% | -8.9% | 0.9% | 4.78µM* | 5.4% | -1.2%
CC(=O)Nc1ccc(Nc2ncnc3c2cnn3-c2cccc(C)c2)cc1 | -0.1% | 10.3% | 2.82µM* | -15.4% | ? | 3.16µM*
COC(=O)N1CCC[C@@]2(CCN(C(=O)Nc3ccccc3)C2)C1 | -1.1% | . | . | . | 1.7% | .
COc1ccc(C/C(C)=N\NC(=O)c2c[nH]c3ccccc23)cc1OC | . | 4.1% | -1.0% | -18.1% | . | 3.1%
OCC1CCCN(C(=S)Nc2ccc(OC(F)F)cc2)C1 (stereo not drawn) | . | ? | 25.6% | 16.9µM* | . | 28.9%
COc1ccc(S(=O)(=O)Nc2cccc(-c3ccc(N4CCC(C)CC4)nn3)c2)c(OC)c1 | . | . | . | 2.69µM* | . | .
Cc1nnc(SC(C)C(=O)Nc2ccc3c(c2)OCCO3)s1 (stereo not drawn) | 1.9% | 4.8% | 0.5% | ? | 21.8% | -1.9%
CCn1c(-c2cc(-c3ccc(OC(C)C)cc3)nc3ccccc23)n[nH]c1=S | -3.2% | 1.7% | ? | 0.601µM* | 23.4% | ?
Cc1cc(Nc2cccc(Br)c2)n2c(nc3ccccc32)c1C#N | . | . | . | 3.7% | -10.8% | .
CCN(CC)c1ccc(/C=N/N2C(=O)c3ccccc3C2=O)c(O)c1 | -6.0% | -3.6% | 21.0% | ? | ? | 23.4%
